Molecules are shown by their SMILES. Unmarked numbers belong to inactive results. Calls of active or inactive are those of the source. Cut-off read from the data, not from the text of the source, unless noted: active = inhibition above about 28%; inactive = the rest.

Assay [1] is described as follows: StAR promoter reporter inhibitors, counter-screen for LRH-1 inverse agonist project, cell-based, luminescence, high throughput (AID 651611). As to conditions: StAR promoter luciferase reporter counterscreen, at 3.6 µM, active compounds read high. A general note: The purpose of a counterscreen is to sort out artefacts and off-target activity.
Assay [2] has as its target Nuclear receptor subfamily 5 group A member 2 (Homo sapiens) (UniProt O00482). The assay can be described thus: LRH-1 (NR5A2) inverse agonists, retest, confirmation, cell-based, luminescence (AID 651613; in the data active = inhibition above about 42%;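 note: HEK293T cells co-transfected with LRH-1 and StAR promoter luciferase reporter; 0% = vehicle wells and 100% = parental cells lacking receptor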). The settings on record: cell-based LRH-1 luciferase reporter, inverse agonism; at 3.6 µM; active compounds read high. A general note: In a reporter assay the amount or activity of a reporter protein is the signal.

Assay [3] has as its target Steroidogenic factor 1 (Homo sapiens) (UniProt Q13285). The assay can be described thus: SF1 (NR5A1) inverse agonists, counter-screen for LRH-1 inverse agonist project, cell-based, luminescence, high throughput (AID 651614; in the data active = inhibition above about 44%;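 note: cells cotransfected with StAR promoter reporter and SF1 expression vector; 0% = vehicle on cells with receptor and 100% = vehicle on cells lacking receptor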). The settings on record: cell-based SF1 luciferase reporter, at 3.6 µM, active compounds read high.
A short description of assay [4]: VP16 transactivation reporter inhibitors, counter-screen for LRH-1 inverse agonist project, cell-based, luminescence, high throughput (AID 651615; in the data active = inhibition above about 33%). The settings on record: Gal4-VP16 luciferase reporter cells, at 3.6 µM, active compounds read high.

Chain of Nuclear receptor subfamily 5 group A member 2 (Homo sapiens) (O00482 whole entry, looked up): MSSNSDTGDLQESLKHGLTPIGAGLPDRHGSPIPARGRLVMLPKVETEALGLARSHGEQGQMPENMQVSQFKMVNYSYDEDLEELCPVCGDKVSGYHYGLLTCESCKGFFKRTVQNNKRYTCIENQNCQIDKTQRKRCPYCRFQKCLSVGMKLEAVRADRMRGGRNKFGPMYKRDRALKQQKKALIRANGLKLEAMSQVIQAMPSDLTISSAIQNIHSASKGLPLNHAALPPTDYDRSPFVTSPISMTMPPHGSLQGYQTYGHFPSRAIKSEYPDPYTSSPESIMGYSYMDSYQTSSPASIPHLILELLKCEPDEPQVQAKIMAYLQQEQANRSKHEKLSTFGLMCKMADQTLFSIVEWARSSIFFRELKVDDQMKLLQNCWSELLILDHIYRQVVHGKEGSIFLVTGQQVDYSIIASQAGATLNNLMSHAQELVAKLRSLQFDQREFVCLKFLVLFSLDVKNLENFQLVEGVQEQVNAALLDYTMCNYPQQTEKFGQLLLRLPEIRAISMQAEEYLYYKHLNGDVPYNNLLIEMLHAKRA
Chain of Steroidogenic factor 1 (Homo sapiens) (Q13285 whole entry, looked up, the tested form may be a part): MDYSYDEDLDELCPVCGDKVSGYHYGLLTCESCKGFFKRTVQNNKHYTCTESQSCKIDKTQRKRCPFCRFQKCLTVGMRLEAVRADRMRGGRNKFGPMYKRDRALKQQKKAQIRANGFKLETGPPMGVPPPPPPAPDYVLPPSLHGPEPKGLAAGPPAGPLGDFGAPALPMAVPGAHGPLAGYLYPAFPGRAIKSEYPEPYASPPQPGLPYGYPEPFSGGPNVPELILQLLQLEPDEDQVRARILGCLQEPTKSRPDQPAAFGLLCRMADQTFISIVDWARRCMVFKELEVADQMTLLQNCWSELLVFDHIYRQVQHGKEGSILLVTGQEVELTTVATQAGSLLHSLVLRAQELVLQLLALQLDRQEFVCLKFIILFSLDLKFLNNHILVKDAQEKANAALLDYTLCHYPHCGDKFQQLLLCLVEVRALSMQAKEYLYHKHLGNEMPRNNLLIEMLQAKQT

One may read the inhibition as the drop in the measured response relative to a control, in per cent. As to `O=C(NCc1ccc2c(c1)OCO2)c1nn(-c2ccccc2)c(=O)c2ccccc12`, the inhibition in assay [1] is 4.72%; in assay [2] it was 52.2% (active); in assay [3], 53.3% (active); in assay [4] it was -2.13%.

As for `COc1ccc(-n2c(N)c(C(=O)NCc3cccnc3)sc2=S)cc1`, the inhibition is 4.01% in assay [1], 48.7% (active) in assay [2], 50.4% (active) in assay [3] and -1.03% in assay [4].

For the molecule `O=C(CSC1=NC2(CCCCCC2)N=C1c1ccccc1)Nc1ccc2c(c1)OCCO2`, the inhibition was 8.01% in assay [1], 60.2% (active) in assay [2], 62.2% (active) in assay [3] and 12.7% in assay [4].

Consider `COc1ccc(NC(=O)CN2C(=O)NC3(CCCC3)C2=O)cc1Cl`, for which the inhibition is 2.83% in assay [1], 54.6% (active) in assay [2], 60.6% (active) in assay [3] and -7.78% in assay [4].

Regarding `CCCCc1c(O)nc(SCC(=O)Nc2ccc3c(c2)CCC3)[nH]c1=O`, the inhibition in assay [1] was 6.25%; in assay [2], 37.2%; in assay [3] it was 51.8% (active); in assay [4], 0.43%.

With `CCc1cc(=O)oc2c(C)c(OCC(=O)NC3CC(C)(C)NC(C)(C)C3)ccc12`, the inhibition in assay [1] was 4.17%; in assay [2] it was 56.7% (active); in assay [3], 56.1% (active); in assay [4], 3.79%.

Consider `Cc1cc(C)c(SCCc2ccncc2)c(C)c1`, for which the inhibition is 5.23% in assay [1], 63.7% (active) in assay [2], 57.5% (active) in assay [3] and 34.3% (active) in assay [4].

For `Cc1c(C)c2ccc(OCC(=O)N3CCN(C(=O)C4COc5ccccc5O4)CC3)cc2oc1=O` (stereo unspecified), the inhibition in assay [1] is 14.4%; in assay [2], 60.4% (active); in assay [3], 59.1% (active); in assay [4] it was -17.1%.

In the case of `O=C(CCl)Nc1ccc(N2CCCCCC2)cc1`, the inhibition is 25% in assay [1], 54.6% (active) in assay [2], 51.3% (active) in assay [3] and -8.63% in assay [4].

For the origin of these results see PubChem BioAssay.
